Where “and” joins values, the source holds several entries; their conditions need not be identical. Equal entries are not always repeated. Calls of active or inactive are those of the source.

This passage reports z-score and composite z-score results from PubChem BioAssay.

A short description of assay [1]: optical density shifts of acrAB sulA E. coli – strain DRC41, OD650, 48 h, E. coli filamentation inducer project, primary screen (AID 1152).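 Note: E. coli MC1000 strain DRC41 lacking acrAB efflux pump and sulA.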 The following applies: higher = more signal, called active from +8 up or from −8 down.
Assay [2] can be described thus: probe aLefty1 binding on compound microarray – biochemical, small-molecule microarray, 635/667 nm fluorescence, primary screen (AID 1153).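 Note: score merges spot fluorescence with signal-to-noise ratio from the scanned slide images.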 The following applies: higher = more signal.
A short description of assay [3]: plasmodial surface anion channel blockers, osmotic lysis – cell-based, P. falciparum Indochina, OD700, 1 h, primary screen (AID 1154). The following applies: P. falciparum Indochina infected RBC osmotic lysis, higher = more signal, called active from +8 up or from −8 down.
Assay [4] can be described thus: plasmodial surface anion channel blockers, osmotic lysis – cell-based, P. falciparum Indochina, OD700, 2 h, primary screen (AID 1155).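 Note: lysis reports solute entry through the parasite surface anion channel PSAC.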 The following applies: P. falciparum Indochina infected erythrocytes, higher = more signal, called active from +8 up or from −8 down.
Assay [5] in a line: changes in parasitized red cell lysis, either direction – P. falciparum Indochina, OD700, 3 h, PSAC antagonist project, primary screen (AID 1156). The following applies: P. falciparum-infected erythrocytes, osmotic lysis, higher = more signal, called active from +8 up or from −8 down.
Assay [6] in a line: plasmodial surface anion channel blockers, osmotic lysis – cell-based, P. falciparum Indochina, OD700, 18 h, primary screen (AID 1157). The following applies: P. falciparum Indochina infected erythrocytes, osmotic lysis OD700, 18 h; higher = more signal, called active from +8 up or from −8 down.
Assay [7] can be described thus: S6 kinase pathway phospho-S6 level changes – cell-based, A549, cytoblot, luminescence, serum-stimulated, primary screen (AID 1158).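 Note: serum-stimulated A549 lung adenocarcinoma cells; signal is phosphorylated S6 detected by cytoblot immunostaining with HRP secondary.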 The following applies: 5 h, higher = more signal.
The target in assay [8] is NADPH oxidase 2 (Homo sapiens) (UniProt P04839). Kind of assay: compounds shifting NOX2 Amplex Red fluorescence – cell-based, HEK293-NOX2, PMA-stimulated, NOX inhibitor project, primary screen (AID 1159). Note: test concentration not given here. The following applies: 45 min, higher = more signal, called active from +8 up or from −8 down.
For assay [9], the target named is NADPH oxidase 4 (Homo sapiens) (UniProt Q9NPH5). Kind of assay: compounds shifting NOX4 Amplex Red fluorescence – cell-based, HEK293-NOX4, tetracycline-induced, NOX inhibitor project, primary screen (AID 1160). The following applies: HEK293-NOX4, Amplex Red H2O2 fluorescence, 45 min; higher = more signal, called active from +8 up or from −8 down.
Assay [10] has as its target NADPH oxidase 5 (Homo sapiens) (UniProt Q96PH1). Kind of assay: compounds shifting NOX5 Amplex Red fluorescence – cell-based, HEK293-NOX5, NOX inhibitor project, primary screen (AID 1161). The following applies: HEK293-NOX5, ionomycin, 45 min, higher = more signal.
Assay [11] can be described thus: compound effects on lung adenocarcinoma cell viability – A549, calcein-AM fluorescence, 48 h, basal, profiling panel (AID 1162). Note: test concentration not given here. The following applies: higher = more signal.
The nature of assay [12]: compound effects on differentiated 3T3-L1 adipocyte viability – cell-based, 3T3-L1 adipocytes, calcein-AM fluorescence, 48 h, basal, profiling panel (AID 1163). Note: test concentration not given here. The following applies: 3T3-L1 adipocytes viability, higher = more signal.
Assay [13] in a line: compound effects on hepatocellular carcinoma cell viability – HepG2, calcein-AM fluorescence, 48 h, basal, profiling panel (AID 1164). Note: test concentration not given here. The following applies: higher = more signal.
Assay [14] in a line: compound effects on multiple myeloma cell viability – MM1S, calcein-AM fluorescence, 48 h, basal, profiling panel (AID 1165).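 Note: viability of MM1S multiple myeloma cells under basal unstimulated conditions; test concentration not given here.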 The following applies: higher = more signal.
Assay [15] is described as follows: calcein-AM signal in unstimulated myeloma cells – cell-based, calcein-AM fluorescence, 48 h, PK04 Diversity Set, profiling panel (AID 1166).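 Note: cells grown under basal conditions without added stimulus; test concentration not given here.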 The following applies: RPMI8226 myeloma viability, higher = more signal.
Assay [16] is described as follows: JC-1 mitochondrial signal, unstimulated HepG2 cells – cell-based, JC-1 fluorescence, 24 h, 100 nL compound, profiling panel (AID 1167). Note: test concentration not given here. The following applies: HepG2 mitochondrial potential, higher = more signal.
Assay [17] can be described thus: JC-1 mitochondrial signal, unstimulated adipocytes – cell-based, JC-1 fluorescence, 3T3-L1 adipocytes, 24 h, 100 nL compound, profiling panel (AID 1168). Note: test concentration not given here. The following applies: JC-1 mitochondrial fluorescence, higher = more signal, called active from +8 up or from −8 down.
Assay [18] in a line: JC-1 mitochondrial signal, unstimulated myeloma cells – cell-based, JC-1 fluorescence, RPMI8226, 24 h, 100 nL compound, profiling panel (AID 1169). Note: test concentration not given here. The following applies: JC-1 mitochondrial potential fluorescence, higher = more signal.
Assay [19] is described as follows: JC-1 mitochondrial signal, unstimulated MM1S myeloma – cell-based, JC-1 fluorescence, 24 h, 100 nL compound, profiling panel (AID 1170). Note: test concentration not given here. The following applies: MM1S mitochondrial potential, higher = more signal.
Assay [20] can be described thus: resazurin metabolic signal in A549 cells – cell-based, resazurin fluorescence, 24 h, PK04 Diversity Set, profiling panel (AID 1171). Note: test concentration not given here. The following applies: A549 viability, higher = more signal, called active from +8 up or from −8 down. (The colour change of resazurin is a common sign of viable cells or microbes.)

Chain of NADPH oxidase 4 (Homo sapiens) (Q9NPH5 whole entry, looked up): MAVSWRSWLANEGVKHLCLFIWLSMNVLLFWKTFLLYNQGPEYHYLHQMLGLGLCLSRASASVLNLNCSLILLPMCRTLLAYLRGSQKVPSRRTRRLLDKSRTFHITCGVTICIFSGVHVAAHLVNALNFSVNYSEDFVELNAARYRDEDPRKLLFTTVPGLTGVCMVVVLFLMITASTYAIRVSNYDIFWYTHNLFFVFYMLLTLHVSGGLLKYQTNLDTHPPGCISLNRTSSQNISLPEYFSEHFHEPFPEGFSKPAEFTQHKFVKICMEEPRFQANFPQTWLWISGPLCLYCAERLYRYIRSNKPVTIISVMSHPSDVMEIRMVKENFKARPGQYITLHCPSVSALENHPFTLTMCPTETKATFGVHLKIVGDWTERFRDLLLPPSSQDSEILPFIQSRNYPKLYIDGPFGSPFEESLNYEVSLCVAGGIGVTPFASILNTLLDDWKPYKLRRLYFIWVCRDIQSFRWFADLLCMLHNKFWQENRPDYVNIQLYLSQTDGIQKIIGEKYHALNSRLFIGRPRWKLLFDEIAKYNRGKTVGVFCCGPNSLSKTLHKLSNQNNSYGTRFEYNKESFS
Chain of NADPH oxidase 2 (Homo sapiens) (P04839 whole entry, looked up): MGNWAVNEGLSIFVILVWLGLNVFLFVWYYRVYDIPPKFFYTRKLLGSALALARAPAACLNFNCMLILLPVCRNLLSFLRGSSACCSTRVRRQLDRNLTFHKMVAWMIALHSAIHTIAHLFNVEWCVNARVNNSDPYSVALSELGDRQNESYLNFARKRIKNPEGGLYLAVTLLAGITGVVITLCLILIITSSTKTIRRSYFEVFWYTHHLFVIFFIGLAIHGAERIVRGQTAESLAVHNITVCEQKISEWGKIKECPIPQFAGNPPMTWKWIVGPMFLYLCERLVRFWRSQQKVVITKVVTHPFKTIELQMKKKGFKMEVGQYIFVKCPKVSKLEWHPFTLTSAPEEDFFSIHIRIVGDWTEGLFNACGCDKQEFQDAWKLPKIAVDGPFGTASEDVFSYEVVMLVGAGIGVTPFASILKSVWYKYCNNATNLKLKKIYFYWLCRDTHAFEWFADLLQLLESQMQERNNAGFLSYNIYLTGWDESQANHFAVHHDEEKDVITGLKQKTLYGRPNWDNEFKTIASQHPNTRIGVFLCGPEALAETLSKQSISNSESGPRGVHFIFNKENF
Chain of NADPH oxidase 5 (Homo sapiens) (Q96PH1 whole entry, looked up): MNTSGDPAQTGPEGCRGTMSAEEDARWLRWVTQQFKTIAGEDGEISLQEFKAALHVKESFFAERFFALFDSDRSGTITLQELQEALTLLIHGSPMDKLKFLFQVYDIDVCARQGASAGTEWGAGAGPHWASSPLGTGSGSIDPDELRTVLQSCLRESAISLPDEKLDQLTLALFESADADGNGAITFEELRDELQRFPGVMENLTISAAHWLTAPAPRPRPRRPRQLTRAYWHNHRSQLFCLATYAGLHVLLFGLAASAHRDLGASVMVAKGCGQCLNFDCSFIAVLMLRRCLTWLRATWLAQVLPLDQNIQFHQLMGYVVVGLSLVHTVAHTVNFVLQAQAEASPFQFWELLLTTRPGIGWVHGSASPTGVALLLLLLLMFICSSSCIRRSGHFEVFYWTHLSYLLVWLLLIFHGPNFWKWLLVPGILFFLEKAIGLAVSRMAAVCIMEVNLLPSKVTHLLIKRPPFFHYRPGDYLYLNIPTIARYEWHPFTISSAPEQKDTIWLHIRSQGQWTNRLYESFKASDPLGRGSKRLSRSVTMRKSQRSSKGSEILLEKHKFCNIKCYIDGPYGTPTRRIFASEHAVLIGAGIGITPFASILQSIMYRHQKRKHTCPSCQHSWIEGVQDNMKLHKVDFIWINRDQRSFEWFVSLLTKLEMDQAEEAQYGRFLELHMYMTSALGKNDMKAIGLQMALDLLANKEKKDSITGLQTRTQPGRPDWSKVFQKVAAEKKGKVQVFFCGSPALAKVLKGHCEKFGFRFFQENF

In the case of `Cc1cc2c(nc1C)CCCN2CC(C)ON=C[C@@H](C)[C@H](OCc1ccccc1)C(C)C` (stereo not given in full), the z-score is -0.434 (inactive) in [1]; 0.376 (inactive) in [3]; -0.0677 (inactive) in [4]; -0.108 (inactive) in assay [5]; 0.294 (inactive) in [6]; -0.775 in [7]. The z-score in assay [8] was 0.231 (inactive); in assay [9] it was -0.217 (inactive); in assay [10], 0.00713; in [11], -0.351; in [12], -0.641; in assay [13] it was 0.122. Moreover, the z-score in assay [14] is -1.24; in assay [15], -0.583; in assay [16], -0.741; in assay [17] it was -0.827 (inactive); in [18] it was 0.708; in [19], -0.483. In [20], the z-score is -0.522 (inactive). For the same compound, the composite z-score in assay [2] was -0.0984.
As for `COC(=O)[C@H](C)NC(=O)CCC1CC(OC(=O)NCCc2ccc(F)cc2)CC2(CCCC(COC(=O)NCCCN3CCCC3=O)O2)O1` (stereo not given in full), the z-score in assay [1] is -0.184 (inactive); in assay [3], -0.798 (inactive); in assay [4], -0.744 (inactive); in [5], 1.05 (inactive); in assay [6], 0.298 (inactive); in [7], 0.244. In addition, the z-score in assay [8] is 1.32 (inactive); in assay [9] it was 0.113 (inactive); in assay [10], -0.0138; in [11], -0.48; in [12] it was 1.06; in assay [13] it was -1.32. Besides, the z-score in [14] is -0.901; in [15], -1.78; in assay [16] it was -0.197; in assay [17], 0.0783 (inactive); in assay [18] it was -0.405; in assay [19] it was 0.0394. Also, the z-score in [20] was 0.209 (inactive). In addition, in [2], the composite z-score is -0.294.
Consider `COC(=O)[C@@]1(Cc2ccc(OC)cc2)[C@H]2c3cc(C(=O)N(C)C)n(Cc4ccc(O)c(OC)c4)c3C[C@H]2CN1C(=O)c1ccccc1`, for which the z-score in assay [1] is -0.583 (inactive) and -1.09 (inactive); in [3], 7.35 (inactive) and 6.71 (inactive); in [4] it was 0.45 (inactive) and 1.11 (inactive); in assay [5] it was 2.07 (inactive) and 1.63 (inactive); in assay [6], 0.642 (inactive) and 1.38 (inactive); in assay [7] it was 0.217 and 0.749. The z-score is -1.99 (inactive) and 0.285 (inactive) in assay [8]; -6.68 (inactive) and 1.16 (inactive) in assay [9]; -5.69 and -0.509 in assay [10]; -0.352 and 0.46 in assay [11]; 0.865 and 0.215 in [12]; -0.0117 and 0.763 in assay [13]. Moreover, the z-score is 0.0138 and -1.26 in [14]; -0.475 and -2.77 in assay [15]; 2.46 and 2.03 in [16]; -0.0971 (inactive) and 0.395 (inactive) in assay [17]; 0.178 and -0.792 in assay [18]; -0.74 and -1.95 in assay [19]. In addition, the z-score in assay [20] is 1.06 (inactive) and -1.21 (inactive). Further, the composite z-score in [2] is 0.0913 and 0.661.
In the case of `C=CCN(C(=O)C(c1cccs1)N(C(=O)/C=C\C(=O)O)c1ccc(CCO)cc1)C(C)(C)C` (stereo not given), the z-score in assay [1] was 0.381 (inactive) and -0.0974 (inactive); in [3], -0.274 (inactive) and -0.322 (inactive); in assay [4] it was -0.432 (inactive) and 0.0511 (inactive); in assay [5], -0.518 (inactive) and -0.338 (inactive); in [6] it was 0.0097 (inactive) and 0.232 (inactive); in assay [7] it was 1.36 and 0.123. Moreover, the z-score in assay [8] is 0.0507 (inactive) and 0.27 (inactive); in assay [9], -0.86 (inactive) and -0.783 (inactive); in [10], 0.274 and 0.335; in assay [11], -0.392 and -0.51; in assay [12] it was -0.589 and -1.1; in [13] it was -0.0749 and -0.55. Also, the z-score in assay [14] was -1.18 and 0.821; in assay [15], 0.3 and 0.317; in assay [16] it was -0.178 and -0.341; in assay [17], 0.529 (inactive) and -0.179 (inactive); in [18] it was 0.185 and 0.0345; in [19] it was 0.75 and 0.721. The z-score in assay [20] was -0.0762 (inactive) and -0.389 (inactive). Besides, the composite z-score in [2] is -0.134 and 0.0355.
Turning to `CC(C)=NOCc1ccc(-c2cn([C@@H]3COC[C@H]3O)nn2)cc1`, the z-score in assay [1] is 0.164 (inactive); in assay [3], 11.2 (active); in assay [4], 0.536 (inactive); in [5] it was -0.725 (inactive); in assay [6], 0.296 (inactive); in [7] it was -0.119. The z-score in assay [8] is 0.606 (inactive); in [9] it was 0.0519 (inactive); in assay [10], -0.388; in assay [11] it was 0.0524; in assay [12], 0.371; in assay [13] it was 0.239. Moreover, the z-score in [14] is -0.812; in assay [15], 0.176; in assay [16], -0.32; in assay [17], -0.0926 (inactive); in assay [18] it was 0.169; in assay [19], 1.43. The z-score in assay [20] is -0.207 (inactive). For the same compound, the composite z-score in assay [2] was -0.245.
For `C=CCN(CCCC)C(=O)C(c1cccs1)N(CCOCCO)C(=O)/C=C\C(=O)O` (stereo not given), the z-score in assay [1] is 1.59 (inactive) and 1.84 (inactive); in [3], -0.0592 (inactive) and -0.28 (inactive); in [4] it was -0.832 (inactive) and -0.75 (inactive); in [5], -0.114 (inactive) and 0.0221 (inactive); in [6], -1.22 (inactive) and -1.27 (inactive); in [7] it was 1.05 and 1.65. In addition, the z-score in assay [8] is 0.0943 (inactive) and 0.209 (inactive); in assay [9] it was -0.73 (inactive) and -0.71 (inactive); in assay [10], 0.465 and -0.0314; in [11], 1.12 and 0.149; in assay [12], 0.185 and -0.242; in assay [13] it was 0.914 and 0.824. The z-score was 1.04 and 1.56 in assay [14]; 1.05 and -0.0726 in [15]; 0.644 and 1.03 in assay [16]; 0.713 (inactive) and 0.0219 (inactive) in assay [17]; 0.835 and 0.00316 in [18]; -1.11 and -0.822 in assay [19]. Further, in assay [20], the z-score is -0.557 (inactive) and -0.469 (inactive). Moreover, the composite z-score in [2] was -0.275 and -0.127.
